Bioassay records as filed in PubChem BioAssay.
HPGD block = HPGD (human) dehydrogenase inhibition; purified HPGD, NADH fluorescence kinetic, PGE2 substrate; 150,000 tested, 4.3% active; P15428; Potency, µM, inactives show at the highest dose activity change, negative = inhibition, usual class: inhibitors; active = well fitted inhibition curve with a large enough effect, not every such curve was filed as active; inconclusive = small, poorly fitted or top-dose-only effect, or another doubt; inactive = no such curve, though single readings can be large or run the other way; also: potency is read from the fitted curve at half-maximal effect
Target sequence (P15428 whole entry, looked up): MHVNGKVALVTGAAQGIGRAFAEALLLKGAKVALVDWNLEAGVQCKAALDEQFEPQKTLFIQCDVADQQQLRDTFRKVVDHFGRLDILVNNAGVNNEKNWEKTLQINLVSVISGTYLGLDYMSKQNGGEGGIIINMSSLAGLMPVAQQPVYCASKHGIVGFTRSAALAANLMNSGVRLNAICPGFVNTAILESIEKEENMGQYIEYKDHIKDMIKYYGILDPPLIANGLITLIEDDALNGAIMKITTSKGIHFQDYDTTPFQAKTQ
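20 nM HPGD preincubated 15 min at room temperature with compound in 50 mM Tris-HCl pH 8, 0.01% Tween 20. Started with 1 mM NAD+ and 30 uM prostaglandin E2; NADH fluorescence (360/450 nm) read 5 times over 30-s intervals, last minus first.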
ALOX12 inhib = 12-hLO (ALOX12) enzyme inhibition; purified 12-hLO, xylenol orange hydroperoxide absorbance; Potency, µM (series often up to 57.1 µM), for inactives: at the top dose activity change, negative = inhibition, actives largely listed as inhibitors; 150,000 tested, 0.12% active; AID 1452; also: potency is read from the fitted curve at half-maximal effect; nearly all actives have a fitted effect of over 55% in size
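Xylenol orange chromogenic assay: hydroperoxide from 12hLO oxidises Fe(II), giving red-shifted Fe(III)-XO absorbance. Conditions: 150 nM enzyme, 40 uM arachidonic acid, 25 mM Hepes pH 7.0, 0.01% Triton X-100, 30 min, room temperature.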
IMPase Li inh = membrane-permeable IMPase blocker, potentiated with lithium; Potency, µM (series often up to 59.4 µM), for the others: top-dose activity, negative = IMPase inhibition, usual class: inhibitors; CHO-M1 cells, IP1 TR-FRET (IP-One), carbachol + lithium; AID 1457; 210,000 tested, 0.35% active;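 also: IP1 builds up when IMPase is blocked and the TR-FRET signal falls; potency is read from the fitted curve at half-maximal effect; plate controls were basal vehicle for no effect and high inhibitor control for full effect; nearly all actives have a fitted effect of over 50% in size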
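Lithium-sensitised IP1 accumulation assay; M1-expressing CHO cells treated 30 min at 37C with compound. Competitive antibody detection by time-resolved FRET followed a 10 min room-temperature lysis step.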
IMPase inh = IMPase inhibition in cells. inhibition (IP1 accumulation), % at 46.1 µM. 120,000 tested, under 10 active. CHO-M1 cells, IP1 accumulation, HTRF TR-FRET ratio. P97697; active = well fitted curve in the direction sought with a large enough effect in the signal ratio, not every such curve was filed as active; inconclusive = small, poorly fitted or top-dose-only effect, or a change in a side signal; inactive = no such curve, though single readings can be large or run the other way; the % refers to the signal ratio;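 also: cells stimulated with carbachol in lithium chloride buffer; plate controls were DMSO basal wells for no effect and reference inhibitor wells for full effect; higher means more IMPase inhibition seen as more IP1 and lower FRET ratio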
Target sequence (P97697 whole entry, looked up): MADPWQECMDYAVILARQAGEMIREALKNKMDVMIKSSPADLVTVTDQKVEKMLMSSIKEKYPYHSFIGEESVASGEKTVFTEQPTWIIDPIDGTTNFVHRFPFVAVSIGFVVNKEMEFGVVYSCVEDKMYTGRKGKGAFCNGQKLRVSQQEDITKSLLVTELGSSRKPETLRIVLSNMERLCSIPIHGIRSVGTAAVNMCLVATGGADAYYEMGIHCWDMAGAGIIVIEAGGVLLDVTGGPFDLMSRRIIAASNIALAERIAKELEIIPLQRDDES
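Measured: the HTRF emission ratio (665/620 nm) plus the 620 nm donor channel, each fitted to the Hill equation to give AC50. Cells were CHO-M1 given compounds up to 46 uM and a 30 min carbachol stimulation at 37C.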
ALDH1A1 block = blocks purified human ALDH1A1 activity; 220,000 tested, 7.3% active; Potency, µM (top dose mostly 75.3 µM), for the others: top-dose activity, negative = inhibition, actives largely listed as inhibitors; AID 1030; Purified ALDH1A1, NADH fluorescence, propionaldehyde substrate; active = well fitted inhibition curve with a large enough effect, not every such curve was filed as active; inconclusive = small, poorly fitted or top-dose-only effect, or another doubt; inactive = no such curve, though single readings can be large or run the other way;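 also: potency is read from the fitted curve at half-maximal effect; plate controls were no enzyme wells and a reference inhibitor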
NPSR antag = blocks cAMP signaling of the human neuropeptide S receptor. Q6W5P4. CHO-NPSR cells, cAMP TR-FRET, antagonist mode. Potency, µM (series often up to 38.3 µM), inactives show at the highest dose activity change, negative = inhibition, most hits filed as inhibitors. 220,000 tested, 1% active; also: potency is read from the fitted curve at half-maximal effect; nearly all actives have a fitted effect of over 50% in size
* marks the source's active call; other numbers are inactive results; u = inconclusive; x = no result given; [ ] = dose if it differs, or a comment. Hits are enriched below; roughly 8.9% of the tested compounds scored in any of these assays. Unless noted, calls follow the shape of the dose curve; as a rule, active = well fitted curve in the direction sought with a large enough effect; inconclusive = small, poorly fitted or top-dose-only effect, or another doubt; inactive = no such curve, though single readings can be large; an effect the other way counts as inactive or inconclusive. Unless noted, % is scaled to controls: 0 for no effect and ±100 for the full control effect.

SMILES | HPGD block | ALOX12 inhib | IMPase Li inh | IMPase inh | ALDH1A1 block | NPSR antag
CC(=O)c1ccc(NS(=O)(=O)Cc2ccccc2)cc1 | 25µM* | -3% | -2%[38.3 µM] | 1 | -4% | -11%[46.1 µM]
O=c1oc2ccccc2c(O)c1C=NCc1ccccn1 | u | 4% | 4%[38.3 µM] | -4[1.84 µM] | 28µM* | -29%[46.1 µM]
CCN(CC(=O)NCCc1ccccc1)S(=O)(=O)c1ccc(Br)cc1 | -9% | 1% | -1% | 8 | -1% | -19%[46.1 µM]
CCN(CC)S(=O)(=O)c1ccc(S(=O)(=O)N(CC(=O)Nc2ccccc2)Cc2ccco2)cc1 | -5% | -2% | 16% | 4 | 8.9µM* | -14%[46.1 µM]
CCOn1c(=O)c(-c2cccc3ccccc23)[n+]([O-])c2ccccc21 | x | x | 3% | x | 22µM* | -2%
Cc1cc(Oc2ccc(Cl)cc2)nc(-c2ccccn2)n1 | x | x | x | x | x | 2%
CCN1CCC(NC(=O)c2cc(OC)c(OC)cc2OC)CC1 | -10% | 2% | -1%[38.3 µM] | -14 | -11% | 2%[46.1 µM]
COc1ccc(Br)cc1/C=N/NC(=O)c1cc(OC)c(OC)c(OC)c1 | -17% | 6% | 10% | x | 6% | -12%
COc1ccc(Nc2nc(-c3sc(NC(C)=O)nc3C)cs2)cc1 | u | -11% | 10%[38.3 µM] | -3 | 32µM* | -6%[46.1 µM]
Cc1c(C(=O)N2CCC(C)CC2)sc2ncnc(N(C)c3ccccc3)c12 | 8.9µM* | -6% | 3% | u | u | -9%[46.1 µM]
CCCNC1CCS(=O)(=O)C1 (configuration not stated) | 7% | -2% | 8%[38.3 µM] | 2 | 14% | -4%[46.1 µM]
COc1cccc(F)c1C(C[N+](=O)[O-])c1c(N)n(C)c(=O)n(C)c1=O (configuration not stated) | x | x | x | x | x | 6.3µM*
CCCCOc1ccc(S(=O)(=O)Nc2cccnc2)cc1 | -12% | -3% | -1%[38.3 µM] | 10 | 7% | -7%[46.1 µM]
O=C(O)C1C2CCC(C2)C1C(=O)NCCC1=CCCCC1 (configuration not stated) | -5% | 3% | -6% | x | u | 7%
O=C1C[C@@H]2CCN3C(=O)CCC[C@@H]([C@H]23)[C@@H]1Cc1ccccc1 | -1% | 0%[0.00818 µM] | 9% | x | 16µM* | x
C=C[C@]1(C)Cc2occ(C)c2C[C@H]1C(=C)C(=O)O | -5% | x | 8% | x | 11µM* | x
COC(=O)c1ccc(Oc2ccc3nnc(C)n3n2)cc1 | -14% | -2% | 13%[38.3 µM] | -14 | -2% | -19%[46.1 µM]
COC(=O)C1=C(C(=O)OC)[C@@H]2Nc3ccccc3[C@@]23C[C@@H](C(=O)OC)N(S(=O)(=O)c2ccc(C)cc2)C3=N1 | -5% | -4%[11.4 µM] | -1% | x | 17%[13.5 µM] | x
CCOC(=O)c1c(NC(=S)NCC2CCCO2)sc(C)c1C (configuration not stated) | x | x | -8% | x | 18µM* | -28%
COc1ccc(-c2nnc(-c3ccc(OCC(C)C)cc3)o2)cc1 | u | -1% | -3%[38.3 µM] | -4 | u | -7%[46.1 µM]
Cn1c(=O)c2c(nc(CN3CCN(C(=O)c4ccco4)CC3)n2Cc2cccc(Cl)c2)n(C)c1=O | -2% | -2% | 5%[38.3 µM] | 3 | 14µM* | -19%[46.1 µM]
CC(C)(C)c1ccc(-c2nc(C#N)c(NCc3cccnc3)o2)cc1 | u | -3% | 5%[38.3 µM] | 11 | u | -24%[46.1 µM]
COc1ccc(S(=O)(=O)NCC(c2cccnc2)N2CCN(c3ccc(F)cc3)CC2)cc1C (configuration not stated) | -1% | -5% | 2% | 4 | u | -10%[46.1 µM]
Cc1ccc(NS(=O)(=O)c2ccc(NC(=O)C3CCCO3)cc2)cc1 (configuration not stated) | -29% | -25% | 43%[38.3 µM] | 8 | 22µM* | -6%[46.1 µM]
CCC(=O)Oc1oc(-c2ccccc2)nc1C=Nc1ccc(C)cc1 | x | x | x | x | x | -32%
Cc1cccc(CSc2nc3c(c(-c4cccs4)c2C#N)CN(C)CC3)c1 | -5% | -4% | 4% | x | u | -37%
